Screens deposited in PubChem by several laboratories.
CYP2C19 activ – activators of human cytochrome P450 2C19 | P33261 | recombinant CYP2C19, luciferin-H EGE luminescence; active compounds read high; 0 = fully inhibited enzyme, 1 = untreated enzyme | 96,000 tested, under 10 active | activation factor at 5 µM;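 active = activation factor of at least 2 at 5 µM in the primary screen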;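 also: 0 = wells with 2.5 mM tranylcypromine and 1 = vehicle-only wells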
CYP2C9 inh – inhibitors of human CYP2C9; P11712; CYP2C9 Supersomes, luciferin-H conversion, luminescence; inhibition, % at 5 µM; hit rate 20% among 96,000;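 active = blocking of liver enzyme CYP2C9 beyond about 50% at 5 µM, limit read from the data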
Target sequence (P11712 whole entry, looked up): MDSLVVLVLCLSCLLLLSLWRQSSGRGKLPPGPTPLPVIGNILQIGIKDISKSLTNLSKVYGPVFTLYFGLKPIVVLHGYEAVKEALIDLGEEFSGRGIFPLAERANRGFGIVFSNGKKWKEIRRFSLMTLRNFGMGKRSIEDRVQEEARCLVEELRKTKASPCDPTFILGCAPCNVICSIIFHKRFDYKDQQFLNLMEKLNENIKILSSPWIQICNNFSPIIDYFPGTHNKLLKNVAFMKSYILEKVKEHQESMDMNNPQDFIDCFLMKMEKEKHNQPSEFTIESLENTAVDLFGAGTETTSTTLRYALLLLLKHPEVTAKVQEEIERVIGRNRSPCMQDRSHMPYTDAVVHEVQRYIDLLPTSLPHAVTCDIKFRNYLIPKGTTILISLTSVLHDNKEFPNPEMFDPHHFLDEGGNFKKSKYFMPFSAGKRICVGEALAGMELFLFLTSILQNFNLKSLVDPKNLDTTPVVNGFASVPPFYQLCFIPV
MRP-1 activ – activators of MRP-1. H69AR cells + doxorubicin, viability rescue, CellTiter-Glo. viability increase, % at 10 µM. hit rate 0.61% among 140,000;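 active = viability gain under doxorubicin at or above a set limit, the compound median plus 3 SD, cut at about 4.7% in these data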;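 also: MRP-1 overexpressing cells given doxorubicin 25 µM after compound pretreatment; 18-22 h compound pretreatment then 72 h with doxorubicin before readout; 0% = doxorubicin-only wells and 100% = vehicle-treated cells without doxorubicin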
MRP reversal – MRP-mediated drug resistance reversal | H69AR cells + 2 uM doxorubicin, CellTiter-Glo, 72 h | hit rate 0.04% among 85,000 | AID 602 | differential viability (reversal), % at 10 µM;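 active = viability drop by adding the cancer drug above about 55%, with treated viability meeting a 40% cutoff, limit read from the data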;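 also: viability without doxorubicin minus viability with 2 µM doxorubicin for each compound; larger differential means the compound sensitizes cells more to doxorubicin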
CYP2C19 inh – blocks human cytochrome P450 2C19; AID 778; inhibition, % at 5 µM; hit rate 21% among 96,000; P33261; CYP2C19 Supersomes, luciferin-H EGE luminescence, 30 min;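 active = CYP2C19 inhibition above a set limit at 5 µM in the primary screen, cut at about 50% in these data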;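 also: plate controls were negative control wells for no effect and 2.5 mM tranylcypromine positive control for full effect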
CYP2C9 act – increases human cytochrome P450 2C9 activity. P11712. recombinant CYP2C9, luciferin-H conversion, luminescence; active compounds read high; factor 1 = untreated enzyme, 0 = blocked. activation factor at 5 µM. hit rate 1.4% among 96,000;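 active = activation factor of 2 or more for CYP2C9 at a 5 µM dose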;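 also: 0 = sulfaphenazole-blocked wells and 1 = vehicle-only wells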
* marks the source's active call; other numbers are inactive results. A selection: hits, their analogues and other compounds. The true share with any hit is near 21%.

What do the screens show for `COc1ccc(CCNC(=O)CC2SC(=NCCc3ccccc3)NC2=O)cc1OC` (stereo not given)?
MRP-1 activ: -3

Results for CC(=O)Nc1ccc(-c2nn[nH]n2)cc1Cl ?
CYP2C19 activ: 1; CYP2C9 inh: 13; MRP-1 activ: 0; CYP2C19 inh: 4; CYP2C9 act: 0.9

What do the screens show for `NC(=O)CCn1nc(-c2ccccc2)c2ccccc2c1=O`?
CYP2C19 activ: 0.8; CYP2C9 inh: -10; MRP-1 activ: -2; MRP reversal: 8; CYP2C19 inh: 16; CYP2C9 act: 1.1

Results for CCN(CC)C(=O)Oc1ccc(Cl)c2ccccc12 ?
CYP2C19 activ: 0.3; CYP2C9 inh: -46; MRP-1 activ: -5; CYP2C19 inh: 67*; CYP2C9 act: 1.5

How did COc1ccccc1NC(=O)CSCc1nc2ccccc2[nH]1 do in these assays?
MRP-1 activ: 0

Results for CCOC(=O)CCSc1nnc(-c2cccnc2)n1-c1ccccc1OC ?
CYP2C19 activ: 0.5; CYP2C9 inh: 22; MRP-1 activ: -1; MRP reversal: 10; CYP2C19 inh: 54*; CYP2C9 act: 0.8

How did COc1ccnc(Oc2ccc(F)cc2)c1C(=O)N/C=N/OCc1ccc(F)cc1 do in these assays?
CYP2C19 activ: 0.4; CYP2C9 inh: 28; MRP-1 activ: -5; CYP2C19 inh: 64*; CYP2C9 act: 0.7

How did CC(C)(C)C(=O)[C@H]1[C@H](c2ccccc2)[C@@]2(N=C(c3ccccc3)OC2=O)C2c3ccccc3C=NN21 (stereo not given in full) do in these assays?
CYP2C19 activ: 0.5; CYP2C9 inh: 29; MRP-1 activ: -4; MRP reversal: 10; CYP2C19 inh: 53*; CYP2C9 act: 0.7

Results for CC(C)CN(C(=O)c1nn(C)c(=O)c2ccccc12)c1nc2ccccc2s1 ?
CYP2C19 activ: 0.5; CYP2C9 inh: 77*; MRP-1 activ: -4; MRP reversal: 8; CYP2C19 inh: 53*; CYP2C9 act: 0.2

Results for COc1ccccc1Cc1nc(-c2ccc(Br)o2)no1 ?
CYP2C19 activ: 0.1; CYP2C9 inh: 32; MRP-1 activ: -2; MRP reversal: 15; CYP2C19 inh: 90*; CYP2C9 act: 0.7

How did O=C(/C(=C/c1ccccc1Cl)c1ccccc1)N1CCOCC1 do in these assays?
MRP-1 activ: -3

How did COc1ccc(NC(C)=O)cc1NC(C)C(=O)Nc1ccc(F)c(F)c1F (stereo not given) do in these assays?
CYP2C19 activ: 0.3; CYP2C9 inh: 47; MRP-1 activ: -1; MRP reversal: 21; CYP2C19 inh: 70*; CYP2C9 act: 0.5

What do the screens show for `Clc1ccc(Cn2cc(/C=N/n3cnnc3)c3ccccc32)cc1`?
CYP2C19 activ: 0.2; CYP2C9 inh: 40; MRP-1 activ: -4; MRP reversal: 7; CYP2C19 inh: 80*; CYP2C9 act: 0.6

Results for Cc1cccc(NC(=S)NNC(=O)CCn2cc(C)cn2)c1 ?
CYP2C19 activ: 0.7; CYP2C9 inh: 21; MRP-1 activ: -2; CYP2C19 inh: 29; CYP2C9 act: 0.8

What do the screens show for `Cc1nn(Cc2ccc(F)cc2)c(C)c1NC(=O)c1noc2c1CCCCC2`?
CYP2C19 activ: 0.4; CYP2C9 inh: 77*; MRP-1 activ: -1; MRP reversal: 19; CYP2C19 inh: 56*; CYP2C9 act: 0.2

What do the screens show for `Cc1cc(C)c(S(C)(=O)=O)c(S(=O)(=O)c2ccc(Cl)cc2)n1`?
CYP2C19 activ: 0.7; CYP2C9 inh: 37; MRP-1 activ: -6; CYP2C19 inh: 29; CYP2C9 act: 0.6

Results for COc1ccc(N2C(=O)CSC2c2ccc3c(c2)OCO3)cc1 (stereo not given) ?
CYP2C19 activ: 0.1; CYP2C9 inh: -22; MRP-1 activ: -2; MRP reversal: 5; CYP2C19 inh: 89*; CYP2C9 act: 1.2

Results for C#CC1CN(Cc2ccccc2)CC(C#C)N1C (stereo not given) ?
CYP2C19 activ: 0.6; CYP2C9 inh: 0; MRP-1 activ: 0; CYP2C19 inh: 39; CYP2C9 act: 1

Results for CC1CN=C(N(C(=O)Nc2ccccc2)C(C)C)S1 (stereo not given) ?
MRP-1 activ: -2; MRP reversal: 16

Results for O=C(Nc1cccc(C(F)(F)F)c1)C(SCCO)c1ccccc1 (stereo not given) ?
MRP-1 activ: -3

How did CN(C)S(=O)(=O)Nc1ccc(NS(=O)(=O)N(C)C)c(S(=O)(=O)c2ccccc2)c1 do in these assays?
CYP2C19 activ: 1.1; CYP2C9 inh: 36; MRP-1 activ: 0; MRP reversal: 9; CYP2C19 inh: -7; CYP2C9 act: 0.6

Results for CCOc1ccc(-n2c(SCc3ccc([N+](=O)[O-])cc3)nnc2-c2ccccc2)cc1 ?
MRP-1 activ: -2

How did CN(C)S(=O)(=O)NC(c1ccccc1)c1ccccc1 do in these assays?
CYP2C19 activ: 0.2; CYP2C9 inh: 60*; MRP-1 activ: -1; MRP reversal: 3; CYP2C19 inh: 83*; CYP2C9 act: 0.4

What do the screens show for `O=C(c1cc(-c2ccco2)nn1-c1cccc(Cl)c1)N1CCCCC1`?
CYP2C19 activ: 0.4; CYP2C9 inh: 87*; MRP-1 activ: -1; MRP reversal: -3; CYP2C19 inh: 64*; CYP2C9 act: 0.1

How did O=C(NC(NC(=S)Nc1cccc(Cl)c1)C(Cl)(Cl)Cl)OCc1ccccc1 (stereo not given) do in these assays?
CYP2C19 activ: 0.4; CYP2C9 inh: 66*; MRP-1 activ: -6; CYP2C19 inh: 60*; CYP2C9 act: 0.3

What do the screens show for `O=C(O/N=C/c1cccc([N+](=O)[O-])c1)C1CC1`?
CYP2C19 activ: 0.6; CYP2C9 inh: -2; MRP-1 activ: 0; CYP2C19 inh: 44; CYP2C9 act: 1

Results for O=C(NC1CCCC1)c1noc2c1CCCCC2 ?
CYP2C19 activ: 0.6; CYP2C9 inh: 30; MRP-1 activ: -2; MRP reversal: 3; CYP2C19 inh: 42; CYP2C9 act: 0.7

How did Cc1ccc2nc(NCc3ccccc3)[nH]c2c1 do in these assays?
CYP2C19 activ: 0.1; CYP2C9 inh: 24; MRP-1 activ: -2; MRP reversal: -18; CYP2C19 inh: 88*; CYP2C9 act: 0.8

Results for CC(CCc1ccco1)NC(=O)Cn1nc(Cc2ccncc2)c2ccccc2c1=O (stereo not given) ?
CYP2C19 activ: 0.2; CYP2C9 inh: 86*; MRP-1 activ: -1; MRP reversal: 1; CYP2C19 inh: 84*; CYP2C9 act: 0.1

What do the screens show for `CC(C)c1ccc(N2C(=O)CSC23C(=O)N2CCCc4cccc3c42)cc1` (stereo not given)?
CYP2C19 activ: 1; CYP2C9 inh: 3; MRP-1 activ: -2; MRP reversal: 21; CYP2C19 inh: -4; CYP2C9 act: 1

What do the screens show for `Cn1c2c(c3ccccc31)CC/C2=N\O`?
CYP2C19 activ: 0.2; CYP2C9 inh: 17; MRP-1 activ: 0; MRP reversal: -9; CYP2C19 inh: 79*; CYP2C9 act: 0.8

What do the screens show for `CCOC(=O)C(NCCc1ccccc1F)(NC(=O)CC)C(F)(F)F` (stereo not given)?
MRP-1 activ: -1

Results for CC1CCCCN1S(=O)(=O)c1ccc(NC(=O)c2cccs2)cc1 (stereo not given) ?
CYP2C19 activ: 0.4; CYP2C9 inh: 74*; MRP-1 activ: -4; MRP reversal: -11; CYP2C19 inh: 56*; CYP2C9 act: 0.3

Results for COc1ccc(-n2c(C)cc(C(=O)Cn3nnc4ccccc4c3=O)c2C)cc1 ?
CYP2C19 activ: 0.4; CYP2C9 inh: 83*; MRP-1 activ: -1; MRP reversal: 11; CYP2C19 inh: 60*; CYP2C9 act: 0.2
